Test results taken from PubChem BioAssay AID1259422 (The Scripps Research Institute Molecular Screening Center, 2018).
In all, about 640,000 compounds went through this assay and about 9,300 (1.5%) were called active. The entries come from a sample that favours actives as a whole. A number with no mark means an inactive call. Rule as the data show it: active = inhibition above about 32%; inactive = the rest.

Assay: TEAD-YAP interaction inhibition, primary screen, TEAD-YAP interaction inhibitor project, luminescence, HEK-TIYL cells (AID 1259422);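 also: 0% = median of test compound wells and 100% = reference inhibitor wells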
Conditions: TEAD-Gal4/YAP UAS-luciferase luminescence, at 9.12 µM, hits give high values

SMILES | inhibition
Oc1ccc(-c2cnc3c(NCc4ccco4)nccn23)cc1 | -72.4%
N#Cc1cc(-c2ccnc(Nc3ccc(-n4cnc(-c5ccccn5)n4)cc3)n2)cc(N2CCOCC2)c1 | 43.5% (active)
c1ccc2c(-c3nc(NC4CC4)c4ncn(-c5ccsc5)c4n3)csc2c1 | 13.5%
CCOc1ccc(CN2CCN(Cc3ccc(OC)c(OCC)c3)CC2)cc1 | -0.01%
CC1=NN(c2ccccc2)C(=O)C1N=Nc1c(C)n[nH]c1C (configuration not stated) | 38.6% (active)
Cc1ccc2nc3[nH]c4ccccc4c3nc2c1 | 35% (active)
CCn1c(=O)c2ccccc2n2c(SCC(=O)N(C)C3CCCCC3)nnc12 | -7.16%
CCN(CC)CCNC(=O)c1ccc2c(=O)n(CCN(CC)CC)c(=S)[nH]c2c1 | 18.8%
CC(NC(=O)COC(=O)c1cccc(NS(C)(=O)=O)c1)C12CC3CC(CC(C3)C1)C2 (configuration not stated) | -4.62%
Cc1ccccc1C(=O)Nc1ccc(Br)c(Cl)c1 | -77.6%
COc1cc(C2C(C#N)=C(N)Oc3n[nH]c(-c4cc(OC)c(OC)c(OC)c4)c32)ccc1OC(=O)N1CCOCC1 (configuration not stated) | 12.5%
CC(C)(C)c1ccc(CSc2nc3ccc(NC(=O)c4ccccc4)cc3s2)cc1 | 2.44%
O=C(NCC1CCCN(Cc2cccn2-c2ncccn2)C1)c1n[nH]c2ccccc12 (configuration not stated) | 33.7% (active)
CC(C)C(=O)NCC1CCC2(CCN(Cc3ccc4ccccc4c3)CC2)O1 (configuration not stated) | 9.09%
Cc1cccc(NC(c2ccc3c(c2)OCO3)c2ccc3ccc(C)nc3c2O)n1 (configuration not stated) | 15.8%
CCOc1ccc(/C(O)=C2/C(=O)C(=O)N(CCN(CC)CC)C2c2ccc(F)cc2)cc1C (configuration not stated) | -0.51%
O=c1cc(Nc2ccc(Br)cc2)c2ccccc2o1 | 0.69%
CCc1ccc(OCCOCCNCCN)cc1 | 13%
COc1ccccc1N=c1scc(-c2ccccc2)n1CCO | 1.29%
COC(=O)C1=C(C)N=c2s/c(=C/c3ccc(N(C)C)cc3)c(=O)n2C1c1ccccc1Cl (configuration not stated) | -14.2%
Cc1nn(C)c(C)c1NC(=O)c1c([N+](=O)[O-])cnn1C | 4.42%
CC(C)(C)c1nc2ccccc2c2nn(CC(=O)N3CCNC(=O)C3(C)C)c(=O)n12 | -10.6%
COc1cc(C(=O)Nc2ccc(Nc3nc(C)cc(N4CCCC4)n3)cc2)cc(OC)c1OC | 35.6% (active)

SMILES | inhibition
FC(F)(F)c1cccc(-c2ccc(/C=N/Nc3nn[nH]n3)o2)c1 | 4.88%
c1cc(N2CCOCC2)n2ncc(-c3ccc4[nH]ccc4c3)c2n1 | 96.6% (active)
N#Cc1c(NC(=O)c2cc([N+](=O)[O-])ccc2Cl)sc2c1CCC2 | 32.6% (active)
CNC(=S)N/N=C/c1cccc(/C=N/NC(=S)NC)c1 | -8.21%
Cc1cc2nn(-c3ccccc3)nc2cc1NC(=S)NC(=O)c1oc2ccccc2c1C | 7.4%
CCOc1ccccc1-c1noc(-c2cccs2)n1 | -16.8%
O=C1CCCC2=C1C(c1ccc(Cl)cc1)Nc1ccc(C(=O)c3ccccc3)cc1N2 (configuration not stated) | 13.4%
COc1cc2c(cc1OC)C1CN3CCc4cc(OC)c(OC)cc4C3CN1CC2 (configuration not stated) | 5.47%
Cc1cc(-n2c(C)cc(C(=O)COC(=O)c3cc(=O)[nH]c4ccccc34)c2C)no1 | -18.6%
Cc1ccc(NC(=O)CSC2=C(C#N)C(c3ccc(F)cc3)CC(=O)N2)cc1 (configuration not stated) | 11.8%
COc1cc(OC)cc(C(=O)N/N=C(\C)CC(=O)NC2CCCCCCC2)c1 | 54.5% (active)
COc1ccc(-c2nc3c(C#N)c(CC#N)nn3cc2C)cc1F | 7.27%
CC(=O)Nc1ccc(Nc2nc(-c3ccc(C(N)=O)cc3)nc3nc[nH]c23)cc1 | 5.81%
Cc1cc(C)nc(NS(=O)(=O)c2ccc(NC(=O)/C=C/c3ccc(F)cc3)cc2)n1 | -8.5%
CNC(=O)c1cc(F)ccc1Nc1cc(Nc2ccc3nc[nH]c3c2)ncc1C(F)(F)F | -9.89%
Cc1ccc(CNS(=O)(=O)c2ccc(F)c(C(=O)Nc3cccc(Cl)c3)c2)cc1 | -4.88%
O=C(CN1C(=O)[C@H]2CCCN2C(=O)c2ccccc21)NCc1ccccc1F | 2.44%
N#CC(=C1C(=O)c2ccccc2C1=O)c1nc2ccccc2[nH]1 | -10.3%
O=C(NCCc1ccc(Cl)cc1)c1ccc2c(=O)n(CCc3ccccc3)c(=S)[nH]c2c1 | 6.42%
Cc1nc(NC(=O)c2ccc(C(C)(C)C)cc2)sc1C(=O)N1CCOCC1 | 13.1%
O=c1c2cc(Cl)ccc2[nH]c(=S)n1Cc1cccnc1 | -1.08%
CCOc1ccc(C(C)NC(=O)Cc2ccccc2)cc1 (configuration not stated) | 13.1%
Cc1cc(C)nc(SCC(=O)Nc2cc(C(=O)O)cc([N+](=O)[O-])c2)n1 | -2.98%

SMILES | inhibition
Nc1c(C(=O)c2ccc(Br)cc2)sc2nc3c(cc12)CCCC3 | -11.1%
COc1ccccc1-n1nnc(C(=O)N2CCCCC2)c1N | -0.58%
Oc1ccc(-c2cnc3ccc(NC4CCOCC4)nn23)cc1 | -2.21%
COc1ccccc1N1CCN(C(=O)COc2ccc(Cl)cc2C)CC1 | 58.5% (active)
CCN1C(=O)S/C(=C/c2cc(C)n(-c3cccnc3)c2C)C1=O | 50.4% (active)
CCNc1nc(NCCCN2CCCC2=O)c2ncn(-c3ccccc3)c2n1 | 4.42%
CC1CCCC/C1=N/NC(=O)CNc1ccc(Cl)cc1Br (configuration not stated) | 3.05%
COc1ccc(-c2cnnc(N(C)Cc3cnn(C)c3)n2)cc1 | 36.4% (active)
Cc1cccc(NC(=O)c2ccc(C)c(S(=O)(=O)N3CCCC3)c2)c1 | -31.9%
Nc1ccc(Sc2ccccc2[N+](=O)[O-])cc1 | -0.16%
O=C(CSc1nc2ccccc2s1)Nc1ccc(O)c(C(=O)O)c1 | -2.73%
O=C(CCCn1c(=S)[nH]c2ccccc2c1=O)Nc1ccc(F)c(Cl)c1 | -21.7%
O=[N+]([O-])c1ccc(-c2csc(=NCc3cccnc3)n2-c2ccccc2)cc1 | -0.76%
O=S(=O)(c1ccc(Br)c2ccccc12)N1CCN(Cc2ccccc2)CC1 | 14.9%
CCOC(=O)c1c(NC(=O)C(C)Sc2nnc(CNC(=O)c3ccc(Cl)cc3Cl)n2C)sc2c1CCCC2 (configuration not stated) | 5.37%
CCNc1nc(C)cc(Nc2ccc(N3CCOCC3)cc2)n1 | 1.76%
CCc1ccc(NC(=O)c2ncn[nH]2)cc1 | 47.9% (active)
CCOc1ccc(C(=O)NCC(=O)OCC#N)cc1 | 0.54%
Cc1ccc(OCC(=O)Nc2nc(-c3ccccc3)cs2)c(Br)c1 | 5.91%
c1cc(-c2cncc(N3CCOCC3)c2)nc(Nc2ccc3c(c2)OCO3)n1 | 36.5% (active)
Oc1ccc(CCNc2nc(NCCN3CCOCC3)nc3c2ncn3-c2ccsc2)cc1 | 34.3% (active)
CCOC(=O)c1sc2ncn(CC(=O)Nc3cccc(C(F)(F)F)c3)c(=O)c2c1C | 0.34%
COC(=O)c1cnc(N(C)C2CCCCC2)c2ccccc12 | 6.67%

SMILES | inhibition
CCCN1C(=O)c2ccccc2NC1c1ccc(O)c(OC)c1 (configuration not stated) | 45.1% (active)
O=C1CCCN1CCCNc1nc(Nc2ccncn2)nc2c1ncn2-c1ccsc1 | 50.5% (active)
N#Cc1ccc(C(=O)OCC(=O)Nc2ccc3c(c2)C(=O)c2ccccc2C3=O)cc1 | -21.3%
CCOC(=O)c1c(NC(=O)c2cc(OC)c(OC)c(OC)c2)sc(C(=O)N2CCCC2)c1C | -7.23%
O=C1NC2(CCN(C(=O)CCn3ncc4ccccc43)CC2)Nc2ccccc21 | -11.1%
O=C(Oc1cccc(NC(=O)c2ccccc2Cl)c1)c1ccc(Cl)c(S(=O)(=O)N2CCCCC2)c1 | -1.45%
CCCNc1cc(CC)nc2c3c(C)cc(C)nc3nn12 | -5.94%
CCN1CCN(C(=O)c2sc3nc(C)nc(N4CCN(c5ccccn5)CC4)c3c2C)CC1 | -1.03%
COc1ccc(-c2nc(NCCOc3ccccc3)nc(OC)n2)cc1 | -21.8%
COc1cc2c(cc1/C=C1/NC(=O)N(Cc3ccccc3Cl)C1=O)OCO2 | -0.77%
CC1(C)CC(=O)C(N=Nc2cc(C(N)=O)c(Cl)cc2Cl)=C(O)C1 | -1.09%
CC1CCCN(C(=O)Cn2c(=O)oc3ccccc32)C1 (configuration not stated) | 7.96%
COc1ccc(C(=O)/C=C/Nc2cccc(C(C)O)c2)cc1 (configuration not stated) | -59.6%
COCCOC(=O)c1c(C)oc2ccc(NS(=O)(=O)c3ccc(Cl)cc3)cc12 | -2.27%
O=C(CN1C(=O)COc2ccc(Cl)cc21)Nc1ccccc1F | 3.36%
CCC(CO)Nc1ccc2ncc(-c3ccccc3)n2n1 (configuration not stated) | 33.7% (active)
CC(C)n1cnc2c(NC3CCN(Cc4ccccc4)CC3)nc(Nc3ccc(N4CCOCC4)cc3)nc21 | 55.8% (active)
Cc1[nH]c2ccccc2c1CCNC(=O)/C(=C/c1ccccc1)NC(=O)c1cccc(Br)c1 | 2.37%
Cc1ccc(-n2ncc(C(=O)O)c2-n2cccc2)cc1 | 1.07%
CCc1cc(C)cc(OCC(O)Cn2c(C)nc3ccccc32)c1 (configuration not stated) | 26.7%
C/C(CC(=O)Nc1cccc2ccccc12)=N\NC(=O)c1cccnc1 | -13.7%
COc1cc(OC)c(OC)cc1CN1CCN(c2ccccc2F)CC1 | 2.95%
COCCNc1nc(-c2c[nH]c3ccccc23)cs1 | 0.65%
